Assay results reported in the supplement of paper PMC3334620.
The full ranking holds about 33,000 sequences; the median of “E-score (-0.5 to 0.5)” is about -0.015, and the highest 2% start at about 0.3. Only a selection was taken, and the highest values are over-represented in it overall.

biological target: T1, Abf1 (UniProt P14164); assay: PBM E-score (8-mer binding enrichment) (E-score (-0.5 to 0.5)); higher = stronger / more preferred TF binding; settings: protein concentration: 200 nM; construct: GST-full length
T1 sequence: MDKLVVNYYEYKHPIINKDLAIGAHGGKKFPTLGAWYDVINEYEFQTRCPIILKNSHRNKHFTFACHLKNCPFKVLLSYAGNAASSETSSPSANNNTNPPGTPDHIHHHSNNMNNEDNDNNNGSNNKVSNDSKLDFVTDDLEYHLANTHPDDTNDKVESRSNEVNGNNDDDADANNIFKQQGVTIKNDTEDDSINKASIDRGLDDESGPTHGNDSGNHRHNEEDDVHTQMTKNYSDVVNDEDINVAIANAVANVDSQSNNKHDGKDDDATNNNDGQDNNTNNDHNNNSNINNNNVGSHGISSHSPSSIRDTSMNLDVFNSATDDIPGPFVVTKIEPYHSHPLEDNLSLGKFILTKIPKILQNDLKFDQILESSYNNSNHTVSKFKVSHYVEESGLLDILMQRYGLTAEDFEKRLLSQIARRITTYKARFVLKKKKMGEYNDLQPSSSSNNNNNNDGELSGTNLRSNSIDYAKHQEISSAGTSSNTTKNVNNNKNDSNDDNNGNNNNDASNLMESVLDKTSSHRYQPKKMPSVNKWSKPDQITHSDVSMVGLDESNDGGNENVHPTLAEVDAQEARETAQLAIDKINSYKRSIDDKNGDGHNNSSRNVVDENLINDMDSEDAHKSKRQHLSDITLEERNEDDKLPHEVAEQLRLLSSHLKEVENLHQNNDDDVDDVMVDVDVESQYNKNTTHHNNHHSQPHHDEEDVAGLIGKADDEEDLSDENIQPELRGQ
Protocol: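 Universal 'all 10-mer' protein binding microarrays (Agilent AMADID 015681) probed with GST-tagged S. cerevisiae TFs (full-length or DBD) made by in vitro transcription/translation (PURExpress), about 100-200 nM. Bound TF was detected with fluorescent anti-GST. Each ungapped 8-mer (which stands for itself and its reverse complement) is scored by the PBM enrichment score (E-score), a modified Wilcoxon-Mann-Whitney statistic from -0.5 to +0.5, computed with the Universal PBM Analysis Suite. Scale: above 0.35 generally sequence-specific binding.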

Sequence | PBM E-score
CGCCGTTA | 0.14
GTCGACGA | 0.26
AGGTTTGA | -0.188
ATTTCCGG | 0.0492
AAGATAAT | 0.0926
ACATACTA | 0.109
ACGACTCG | 0.144
GACGAAAA | 0.337
ATCATTAA | 0.307
AAATGACG | 0.187
TATCATCA | 0.385
ATGAAGAG | 0.0548
ATTATGCA | -0.114
CATCGTCC | 0.137
GGAGGAAA | -0.252
AAACGACG | 0.238
AAAATGAC | 0.297
ATCATCAA | 0.26
CGCAAACC | -0.124
ACTCCACC | 0.032
GCGATAAC | 0.158
AATGGGTG | -0.0386

Sequence | PBM E-score
CTGACATC | -0.0102
ACTTACGA | 0.325
CCGCGACA | 0.154
AGCATCAT | 0.0136
AGTACGAA | 0.368
ATACACGA | 0.179
GAGATCAA | 0.109
TGGGGCAA | -0.281
CGGCGCCC | -0.143
ATACCGAA | 0.189
GTGCACGA | 0.187
ATATCGCA | 0.144
ATACGGCG | 0.384
CCAGTGAG | -0.251
TATGGGCA | -0.0697
CGGTGACC | 0.0798
AAATGAGG | 0.0174
CACCACGA | 0.202
CTTTCGTA | 0.376
TAATACGA | 0.337
AAACTTCT | 0.211
GGGTTTGA | 0.121

Sequence | PBM E-score
GACGAACA | 0.253
ATAACCCA | -0.0314
TATGATGA | 0.313
ATACGAAA | 0.349
AACCGTCG | 0.298
CATGATCG | 0.0839
CAGTGATG | 0.255
CTTAGTGC | -0.0935
ATCGTGCA | 0.282
GATGTCAA | -0.0282
ATTATTTA | 0.254
CATCCATA | 0.0978
GTAGATAC | 0.0486
CACGATAA | 0.296
AGACCCCG | -0.0859
ACGATAAT | 0.303
GACGAATA | 0.232
CTGAATCA | -0.0743
AGTGAGAT | 0.147
TCTCGAGA | 0.302
GCAGACGA | 0.174
CACCGTAG | 0.0588

Sequence | PBM E-score
AACGACAT | 0.346
ACAGTGAC | 0.259
GCGGGAGC | -0.288
CGCGTGAG | 0.00035
GCTGAGGA | -0.131
CCCCATGA | -0.167
AGCACACC | -0.13
AGATGACC | 0.132
CATTTTGG | 0.124
GACGATGC | 0.231
GATAGGTA | 0.0863
AGTTGTGC | -0.108
AAGGTTTC | -0.0855
GCGAATGA | 0.173
CGATCACC | 0.0211
GGAGGTCA | 0.0571
CCGTATAC | 0.272
CGACGTCA | 0.123
CGGTATCA | 0.204
ATTTATCA | 0.314
